Screens: PubChem, several laboratories
Rows were chosen to be rich in hits. Some 4.6% of all compounds tested hit in one or more screens of this group.
SKKanGAS inh: inhibitors of SKKanGAS S. pyogenes growth in kanamycin (SK-promoter or general growth effect); BacTiter-Glo, 6 h; inhibition, % at 7.5 µM; 300,000 compounds, 1.3% hits;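 active = mean replicate score, as percent of positive control median, at least 50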;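 note: strain carries kanamycin resistance gene driven by streptokinase promoter and grows in 40 µg/ml kanamycin; loss of luminescence reflects streptokinase promoter inhibition or plain growth inhibition; 0% = median of DMSO wells and 100% = positive control at its reference dose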
tim10-1 inh: inhibits growth of tim10-1 mutant yeast | S. cerevisiae tim10-1 ts strain growth, BacTiter-Glo, 24 h | inhibition, % at 20 µM | 330,000 compounds, 2.2% hits;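 active = inhibition of at least 40%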;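 note: mutant grown at 25 °C; 0% = DMSO wells with yeast and 100% = wells holding no yeast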
tim23-1 inh: tim23-1 yeast growth inhibition. S. cerevisiae tim23-1 growth, BacTiter-Glo luminescence, 24 h. inhibition, % at 20 µM. 330,000 compounds, 1.3% hits;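 active = growth inhibition of the mutant yeast at or above 50%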;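 note: temperature-sensitive mutant grown at 25 °C; plate controls were DMSO-treated mutant yeast for no effect and medium wells lacking yeast for full effect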
PfHsp90 set2: growth inhibition of yeast expressing Plasmodium Hsp90; S. cerevisiae expressing PfHsp90, BacTiter-Glo ATP, 48 h; yeast lacking PDR1 and PDR3 efflux regulators; inhibition, % at 9.4 µM; 310,000 compounds, 0.32% hits; AID 504621;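 active = every replicate shows inhibition above about 80%, whatever the replicate mean, limit read from the data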;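 note: 0% = DMSO neutral controls and 100% = 20 µM radicicol positive controls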
NALP3 yeast inh: blocks the NALP3 inflammasome reconstituted in yeast. 330,000 compounds, 0.39% hits. inhibition, % at 10 µM. AID 2825. Yeast reconstituted NLRP3/ASC/caspase-1, beta-gal luminescence, 24 h;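 active = inhibition of 50% or more; inactive = inhibition below 50%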;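 note: plate controls were induced DMSO wells for no effect and uninduced yeast grown without galactose for full effect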
TIM10 inh: inhibits growth of TIM10 yeast strain; 330,000 compounds, 1.4% hits; inhibition, % at 10 µM; S. cerevisiae TIM10 strain growth, BacTiter-Glo luminescence, 24 h; AID 463195;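 active = inhibition of 40% or more at the single tested concentration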;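 note: wild-type TIM10 isogenic control strain grown at permissive 25 °C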
An asterisk follows results filed as active.

For O=C(O)CC(NC(=O)c1ccncc1)c1ccccc1 (centres undefined) the results were SKKanGAS inh -0.4, tim10-1 inh 0.2, tim23-1 inh 5.8, PfHsp90 set2 6.4, NALP3 yeast inh 18.1 and TIM10 inh -7.5.
Screening CC(=O)Nc1nc2ccccc2n1CCOc1ccccc1 returned SKKanGAS inh 63.2*, tim10-1 inh 24.5, tim23-1 inh 12.7, PfHsp90 set2 0.3, NALP3 yeast inh -10.8 and TIM10 inh 14.5.
C=C1[C@@H](CCO)N(S(=O)(=O)C(C)(C)C)C[C@@H]1C was read as PfHsp90 set2 -14.3.
For COc1cccc(-c2nn(-c3ccccc3)cc2C(=O)Nc2nccs2)c1 the results were SKKanGAS inh 61.6*, tim10-1 inh 31.4, tim23-1 inh 25.0, PfHsp90 set2 -41.3, NALP3 yeast inh 19.5 and TIM10 inh 30.0.
For O=C(Nc1nnc(-c2ccccc2)o1)c1cc(Cl)sc1Cl the results were SKKanGAS inh 89.5*, tim10-1 inh 20.5, tim23-1 inh 12.0, PfHsp90 set2 -68.7, NALP3 yeast inh 4.9 and TIM10 inh 22.5.
For CSc1nc2nccc(-c3ccc(-c4ccccc4)cc3)n2n1 the results were SKKanGAS inh 72.0*, tim10-1 inh 19.5, tim23-1 inh 15.4, PfHsp90 set2 -10.7, NALP3 yeast inh -27.9 and TIM10 inh 12.0.
Cc1ccc(C(=O)CCC(=O)Nc2cc(C)ccn2)cc1 was read as tim10-1 inh -0.5, tim23-1 inh 0.9, PfHsp90 set2 2.8, NALP3 yeast inh 18.1 and TIM10 inh 3.8.
For CCN(CC)S(=O)(=O)c1ccc(N2CCN(c3cccc(OC)c3)CC2)c([N+](=O)[O-])c1 the results were SKKanGAS inh 3.4, tim10-1 inh 4.2, tim23-1 inh 27.7, PfHsp90 set2 -6.7, NALP3 yeast inh 18.1 and TIM10 inh 11.7.
O=C1/C(=C/c2cccnc2)SC(=S)N1c1ccc(F)cc1 was read as SKKanGAS inh -4.8, tim10-1 inh 15.9, tim23-1 inh 19.5, PfHsp90 set2 -1.6, NALP3 yeast inh 23.9 and TIM10 inh 15.4.
For O=[N+]([O-])c1ccc(Cl)cc1Sc1nc2ccccc2o1 the results were SKKanGAS inh 66.8*, tim10-1 inh 12.9, tim23-1 inh 24.3, PfHsp90 set2 -1.3, NALP3 yeast inh -11.9 and TIM10 inh 19.9.
CCOc1cc(/C=C2\SC(=N)N(c3nccs3)C2=O)ccc1OCCN1CCOCC1 was read as SKKanGAS inh 80.3*, tim10-1 inh 30.1, tim23-1 inh 21.8, PfHsp90 set2 -4.1, NALP3 yeast inh -0.8 and TIM10 inh 31.4.
Screening CCc1ccc2c(c1)C1(C(=O)N2)N2CCCC2C(C(=O)c2ccc3ccccc3c2)C12C(=O)Nc1ccccc12 (centres undefined) returned SKKanGAS inh 28.6, tim10-1 inh 38.3, tim23-1 inh 34.2, PfHsp90 set2 19.8, NALP3 yeast inh 3.3 and TIM10 inh 33.1.
Screening OC(COc1cccc2ccccc12)CN1CCN(c2ccc(Cl)cc2)CC1 (centres undefined) returned SKKanGAS inh 57.5*, tim10-1 inh 21.3, tim23-1 inh 15.5, PfHsp90 set2 15.1, NALP3 yeast inh 45.3 and TIM10 inh 16.9.
Screening CCCCn1c(CCCNC(=O)c2ccco2)nc2ccccc21 returned SKKanGAS inh 53.3*, tim10-1 inh 22.9, tim23-1 inh 3.8, PfHsp90 set2 0.8, NALP3 yeast inh 9.7 and TIM10 inh 6.1.
For C[C@@H]1CC=C[C@@H]2[C@H]1C(=O)N(Cc1ccccc1)[C@H]2c1cccc(Br)c1 the results were tim10-1 inh 25.9, tim23-1 inh 43.8, PfHsp90 set2 7.9 and TIM10 inh 6.6.
For COC(=O)c1ccc(N2C(=O)CC(N3CCC(O)(c4ccc(Br)cc4)CC3)C2=O)cc1 (centres undefined) the results were SKKanGAS inh 4.5, tim10-1 inh 39.5, tim23-1 inh 13.5, PfHsp90 set2 99.8*, NALP3 yeast inh 21.6 and TIM10 inh 26.7.
For COc1ccc(OC)c(CCNC(=O)C(=O)Nc2ccc3nc4n(c(=O)c3c2)CCCCC4)c1 the results were SKKanGAS inh 57.3*, tim10-1 inh 16.7, tim23-1 inh 13.6, PfHsp90 set2 -19.8, NALP3 yeast inh -1.2 and TIM10 inh 13.7.
`O=C(NC1CCCCCC1)c1cc(S(=O)(=O)N2CCCCC2)ccc1N1CCOCC1` gave SKKanGAS inh 9.2, tim10-1 inh 22.6, tim23-1 inh 8.3, PfHsp90 set2 -0.5, NALP3 yeast inh 15.8 and TIM10 inh 20.1.
`O=C(CN1C(=O)c2ccccc2S1(=O)=O)Nc1ncc(Cl)cc1Cl` gave tim10-1 inh 5.7, tim23-1 inh 16.1, PfHsp90 set2 20.3, NALP3 yeast inh 10.6 and TIM10 inh 6.2.
CC(=O)O[C@H]1C[C@@]2(C)[C@@H](C[C@@H](O)[C@H]3[C@@]4(C)CC[C@@H](O)[C@@H](C)C4CC[C@@]32C)/C1=C(\CCC=C(C)C)C(=O)O (some centres undefined) was read as SKKanGAS inh 73.4* and PfHsp90 set2 5.1.
Cc1ccc(NC(=O)C2CCN(c3ncnc4c3nc3n4CCCCC3)CC2)nc1 was read as SKKanGAS inh -8.4, tim10-1 inh 21.3, tim23-1 inh 16.1, PfHsp90 set2 -13.0, NALP3 yeast inh 7.7 and TIM10 inh 7.8.
Screening Cc1nc2ccccc2c(=O)n1-c1cccc(NC(=O)c2cccs2)c1 returned SKKanGAS inh 20.3, tim10-1 inh 5.0, tim23-1 inh 7.2, PfHsp90 set2 -6.0, NALP3 yeast inh -18.1 and TIM10 inh 5.5.
`CC(=O)N1CCc2cc(S(=O)(=O)N3CCc4ccccc43)ccc21` gave SKKanGAS inh 52.3*, tim10-1 inh 23.2, tim23-1 inh 14.1, PfHsp90 set2 -7.2, NALP3 yeast inh 14.2 and TIM10 inh 7.8.
Screening C=CCn1c(=O)c2ccccc2n2c(SCC(N)=O)nnc12 returned SKKanGAS inh 2.8, tim10-1 inh 2.1, tim23-1 inh 12.8, PfHsp90 set2 -7.4, NALP3 yeast inh 24.0 and TIM10 inh -0.1.
`Nc1nonc1-n1nnc(C(=O)N/N=C/c2cc(Cl)ccc2O)c1CN1CCCCCC1` gave SKKanGAS inh 49.8*, tim10-1 inh 34.9, tim23-1 inh 35.5, PfHsp90 set2 -7.2, NALP3 yeast inh 8.9 and TIM10 inh 27.0.
C=CCN1C(=O)c2ccc(C(=O)N(C)CC(=O)Nc3cccc(F)c3)cc2C1=O was read as SKKanGAS inh -3.5, tim10-1 inh 5.1, tim23-1 inh -1.6, PfHsp90 set2 -71.7, NALP3 yeast inh 7.6 and TIM10 inh 0.4.
Screening Cc1ccccc1-c1noc(-c2ccc(Cl)cc2)n1 returned SKKanGAS inh -8.1, tim10-1 inh 20.3, tim23-1 inh 4.1, PfHsp90 set2 -0.6, NALP3 yeast inh 2.9 and TIM10 inh 15.5.
`CCCCC(=O)N/N=C/c1ccc(-c2ccc([N+](=O)[O-])cc2)o1` gave SKKanGAS inh -8.1, tim10-1 inh 24.8, tim23-1 inh 22.6, PfHsp90 set2 11.3, NALP3 yeast inh 10.9 and TIM10 inh -2.0.
